According to article PMC7819943, “Rice protein-binding microarrays: a tool to detect cis-acting elements near promoter regions in rice”:
In all, about 35,000 sequences were measured (“fluorescence intensity (a.u.)”: median about 10,000, highest 2% from about 52,000 on). The full list was thinned out, with the highest values kept by preference.

Biological target: T1, OsWOX13 (Oryza sativa, UniProt Q5QMM3 1-267)
T1 sequence: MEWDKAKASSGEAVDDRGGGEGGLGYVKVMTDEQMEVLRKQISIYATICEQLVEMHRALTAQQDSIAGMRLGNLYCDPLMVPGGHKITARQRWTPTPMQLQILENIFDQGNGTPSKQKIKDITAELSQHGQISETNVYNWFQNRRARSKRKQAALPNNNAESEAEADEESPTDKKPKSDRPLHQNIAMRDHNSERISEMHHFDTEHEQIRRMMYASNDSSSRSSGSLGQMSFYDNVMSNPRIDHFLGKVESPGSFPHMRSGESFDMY
Assay: protein-binding microarray (RPBM); PBS, 2% BSA, 51.3 ng/ul salmon testes DNA, 50 uM zinc acetate, 200 nM TF, 25 C, 1 h; high values mean tight binding
Settings: protein: recombinant; tags: N-terminal polyhistidine and DsRed monomer fusion (pET32a); label: CyDye5-dUTP incorporated in the synthesized complementary strand; 3' TTTTT single-stranded linker to array surface; dsDNA, one strand shown
Outline: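 Using Ni–NTA, transcription factors fused N-terminally to polyhistidine and DsRed were purified after expression in E. coli BL21-CodonPlus. These were incubated at 200 nM with a blocked, double-stranded custom Agilent array for 1 h at 25 °C in a buffer containing 50 µM zinc acetate, and the array was washed. The binding signal is per-feature fluorescence intensity (arbitrary units) on an Axon 4000B scanner.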

| Sequence | binding signal |
| --- | --- |
| GTCCTATTTGACGCTTTGATTAGACAACGCTTTGTCAATTCGGAGTCACCTAGTGCAG | 12900 fluorescence intensity (a.u.) |
| AATCAAATTGCCACTTAAATCTATTGCCTCAAGTGAACAGCGGAGTCACCTAGTGCAG | 16100 fluorescence intensity (a.u.) |
| ATAAATTTATAGGTAAAACTTTTATATAGATGTTCTTGGTCGGAGTCACCTAGTGCAG | 15300 fluorescence intensity (a.u.) |
| TTTCCATTAATAAATTGAAACATATTGAACTAGATCGTTCCGGAGTCACCTAGTGCAG | 15600 fluorescence intensity (a.u.) |
| ACCCTTGATTTACTTGATAATTTGTTATATGTCCCCATCCCGGAGTCACCTAGTGCAG | 49800 fluorescence intensity (a.u.) |
| ATATTTTAAATAGTACTAAATTATTCTATAAATTTGGTCACGGAGTCACCTAGTGCAG | 4350 fluorescence intensity (a.u.) |
| GATGATGTGACTGAAAAGTTGTATGTGTATGACATATTGACGGAGTCACCTAGTGCAG | 11500 fluorescence intensity (a.u.) |
| GCTAATAGATTGCTATTGTATCTGCTCTTATGCATGATCGCGGAGTCACCTAGTGCAG | 61200 fluorescence intensity (a.u.) |
| TCCAATTTACTAATTACCACTTTATACGTACAATTATTGACGGAGTCACCTAGTGCAG | 23500 fluorescence intensity (a.u.) |
| TACTACTAATTATTGTCTTCTTAGTAATCACCAAGTGTGCCGGAGTCACCTAGTGCAG | 20700 fluorescence intensity (a.u.) |
| GGATGAAATTAGCCCATCAGCAATTACGTGTAGGCCGTAGCGGAGTCACCTAGTGCAG | 3690 fluorescence intensity (a.u.) |
| TTTGATTTGATTCGTGTGCTCCCCGCCGCCTTCGATCCCTCGGAGTCACCTAGTGCAG | 43600 fluorescence intensity (a.u.) |
| CAACGCCTGTAATTGCTCCTCCTGGCATGCAAGCCTTGTCCGGAGTCACCTAGTGCAG | 5050 fluorescence intensity (a.u.) |
| GATTAATTAGGCTCAATATATTCATCTCGCGAATTAGTCCCGGAGTCACCTAGTGCAG | 33000 fluorescence intensity (a.u.) |
| TCCTAATTAATGTTAGAAATTTTCCTAATTAATGCTAGAACGGAGTCACCTAGTGCAG | 28600 fluorescence intensity (a.u.) |
| TGCGTGATTAGCTGATAATACACGTGAATTATGTATGACGCGGAGTCACCTAGTGCAG | 52800 fluorescence intensity (a.u.) |
| GCTAATTAATCTATTATTGATTTAGATGTATCGACCAGTTCGGAGTCACCTAGTGCAG | 53500 fluorescence intensity (a.u.) |
| GATAATTTGGTCATTGCTAAAATATTTGGGAAAAGTTAGCCGGAGTCACCTAGTGCAG | 23700 fluorescence intensity (a.u.) |
| AATCTTTTCTTAATTCTATAATTATCCTTAACGAATTAGTCGGAGTCACCTAGTGCAG | 4150 fluorescence intensity (a.u.) |
| CAGTGTGATTTAAGAATTTTCAACTGTAAAAGAATAGGAGCGGAGTCACCTAGTGCAG | 10000 fluorescence intensity (a.u.) |
| TTATACATCCAAATTTGATTGTTGCGTGCTTATTTTGTTGCGGAGTCACCTAGTGCAG | 13700 fluorescence intensity (a.u.) |

| Sequence | binding signal |
| --- | --- |
| CTGAAATGATTTTCATTTGATTCAAATGGGCCTAAGAATTCGGAGTCACCTAGTGCAG | 17200 fluorescence intensity (a.u.) |
| CAAGATTGGGCGAGGGAGGGAGGAGTCCAGATCCTGCCTCCGGAGTCACCTAGTGCAG | 3250 fluorescence intensity (a.u.) |
| GATTAATTAATTAATCTCAATGATGGTAAATACATTCCCACGGAGTCACCTAGTGCAG | 63100 fluorescence intensity (a.u.) |
| CTTCTAATTATTTGATATTAGGTCATTCTCTAATATTCACCGGAGTCACCTAGTGCAG | 21400 fluorescence intensity (a.u.) |
| GGCCAGTAATTAACCATATTTATCATTTAAACTACTCAGTCGGAGTCACCTAGTGCAG | 9040 fluorescence intensity (a.u.) |
| TACAAATTGATTGGCTATAGGTCAAATAGTGGATCCTAGACGGAGTCACCTAGTGCAG | 56000 fluorescence intensity (a.u.) |
| AGGGTTAAATTGTCAAAATTTGTGCGACACAAACACACTCCGGAGTCACCTAGTGCAG | 10900 fluorescence intensity (a.u.) |
| TTATAATTGGAAAATAAATGAAGGGTTATAATTAAATGAACGGAGTCACCTAGTGCAG | 12000 fluorescence intensity (a.u.) |
| CTTGATTGGATCAGGATCATTTGGCATGGTTTACAAGGGCCGGAGTCACCTAGTGCAG | 65100 fluorescence intensity (a.u.) |
| TGATTAAAATTGACATTAAAATTATAGTTTTGTGATGACTCGGAGTCACCTAGTGCAG | 19100 fluorescence intensity (a.u.) |
| AATCAATCAATTAGTTAGAGATCAAGTTATTAGTGTCCAACGGAGTCACCTAGTGCAG | 31100 fluorescence intensity (a.u.) |
| ATGATTGCTTAAGAATAATTGGTGACTTGCTACGAATGTGCGGAGTCACCTAGTGCAG | 51300 fluorescence intensity (a.u.) |
| ACTTAATTATGTTGTGGTTAATTAGCCCCGAAATGGTCGTCGGAGTCACCTAGTGCAG | 52900 fluorescence intensity (a.u.) |
| TCCTAGGTGATCTGGGTGATTGTGAGTGAGTTTTGTTTCGCGGAGTCACCTAGTGCAG | 4180 fluorescence intensity (a.u.) |
| ATTATTAATTTAATAGTATTGTAGTGATTCAGAGTACTAGCGGAGTCACCTAGTGCAG | 19200 fluorescence intensity (a.u.) |
| TGTGATGAATTGAGCGAACCAGCAGGGCTTCGCCGCTCCCCGGAGTCACCTAGTGCAG | 5470 fluorescence intensity (a.u.) |
| TTGATTGGAAAGATTGGAAAGAATTGAATGCGAATTGGTACGGAGTCACCTAGTGCAG | 34500 fluorescence intensity (a.u.) |
| CTAATTTAAATTTGTCTCTTTTCTACCCTCAACCATCATTCGGAGTCACCTAGTGCAG | 27200 fluorescence intensity (a.u.) |
| CTTAACTTTAAATATATAATTTTATAATAATTTTACGTTGCGGAGTCACCTAGTGCAG | 17500 fluorescence intensity (a.u.) |
| CTATCATATTGACAGCTTTGTAATTGCTTTTGACAGGTTCCGGAGTCACCTAGTGCAG | 26400 fluorescence intensity (a.u.) |
| GGTAATTTGTCCGGTATTGAAAGTTTAGGGTGAGCAATGTCGGAGTCACCTAGTGCAG | 22900 fluorescence intensity (a.u.) |
